CYP2C19 act = activators of human cytochrome P450 2C19 | recombinant CYP2C19, luciferin-H EGE luminescence; stronger effect = higher value; 0 = fully inhibited enzyme, 1 = untreated enzyme | activation factor at 5 µM | 96,000 tested, under 10 active | AID 1025;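 active = activation factor of at least 2 at 5 µM in the primary screen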;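 note: 0 = wells with 2.5 mM tranylcypromine and 1 = vehicle-only wells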
CYP2C9 inh = inhibitors of human CYP2C9. P11712. CYP2C9 Supersomes, luciferin-H conversion, luminescence. inhibition, % at 5 µM. 96,000 compounds, 20% hits. AID 777;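 active = blocking of liver enzyme CYP2C9 beyond about 50% at 5 µM, limit read from the data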
Target sequence (P11712 whole entry, looked up): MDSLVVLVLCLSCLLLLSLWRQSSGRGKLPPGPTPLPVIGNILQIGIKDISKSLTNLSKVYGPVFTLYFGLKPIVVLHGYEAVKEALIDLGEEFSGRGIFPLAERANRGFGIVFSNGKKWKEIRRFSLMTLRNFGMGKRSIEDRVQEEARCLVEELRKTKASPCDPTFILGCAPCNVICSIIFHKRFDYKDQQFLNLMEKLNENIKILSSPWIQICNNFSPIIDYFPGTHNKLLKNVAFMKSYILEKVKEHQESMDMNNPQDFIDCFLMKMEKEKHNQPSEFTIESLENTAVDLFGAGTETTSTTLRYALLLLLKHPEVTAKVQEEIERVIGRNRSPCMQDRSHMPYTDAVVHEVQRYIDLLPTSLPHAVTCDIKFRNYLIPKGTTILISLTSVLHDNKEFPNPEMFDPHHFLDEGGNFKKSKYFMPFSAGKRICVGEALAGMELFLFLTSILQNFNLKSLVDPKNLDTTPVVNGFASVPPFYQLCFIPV
Mac1 fbg enh = increases human CD11b/CD18 adhesion to fibrinogen; P05107+P11215; activation, % at 10 µM; K562 CD11b/CD18 adhesion to fibrinogen, ATPlite luminescence; 93,000 compounds, 0.07% hits;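 active = 10 µM primary screen giving 50% or more activity, confirmed by 40% or more on retest at that dose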
CYP2C9 activ = increases human cytochrome P450 2C9 activity; P11712; recombinant CYP2C9, luciferin-H conversion, luminescence; stronger effect = higher value; factor 1 = untreated enzyme, 0 = blocked; activation factor at 5 µM; 96,000 compounds, 1.4% hits; AID 1024;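 active = activation factor of 2 or more for CYP2C9 at a 5 µM dose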;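 note: 0 = sulfaphenazole-blocked wells and 1 = vehicle-only wells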
CYP2C19 inh = blocks human cytochrome P450 2C19; AID 778; CYP2C19 Supersomes, luciferin-H EGE luminescence, 30 min; inhibition, % at 5 µM; 96,000 compounds, 21% hits;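 active = CYP2C19 inhibition above a set limit at 5 µM in the primary screen, cut at about 50% in these data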;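 note: plate controls were negative control wells for no effect and 2.5 mM tranylcypromine positive control for full effect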
Mac1 fbg inh = blocks human CD11b/CD18 adhesion to fibrinogen; inhibition, % at 10 µM; P05107+P11215; K562 CD11b/CD18 adhesion to fibrinogen, ATPlite luminescence; Mn2+ added to activate the integrin; 93,000 compounds, 0.54% hits;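 active = primary inhibition of 50% or more at 10 µM, then 40% or more on retest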
An asterisk follows results filed as active; nt = not tested or not shown. Most compounds without a hit are left out; they make up all but 28% or so of the library.

SMILES	CYP2C19 act	CYP2C9 inh	Mac1 fbg enh	CYP2C9 activ	CYP2C19 inh	Mac1 fbg inh
COCCCNC(=S)Nc1ccc2c(c1)OCCO2	nt	nt	-4	nt	nt	-1
Cc1ccc(C(=O)/C=C/Nc2cccc(O)c2)cc1	0.8	-72	-11	1.7	25	91*
Cc1ccnc(SCc2cc(=O)c(OC(=O)c3ccc(S(=O)(=O)N(C)C)cc3)co2)n1	nt	nt	13	nt	nt	-8
Cc1cccc(OCCCC(=O)Nc2ccccc2C(F)(F)F)c1	0.7	4	9	1	34	-4
CN1C(=O)c2ccccc2C(C(=O)O)C1c1cn(C)c2ccccc12 (centres undefined)	0.8	17	nt	0.8	15	nt
Clc1ccc(-c2nnc3sc(-c4ccc(Br)o4)nn23)c(Cl)c1	0.4	21	-1	0.8	58*	7
CC1(C)C(=O)Nc2ccccc2N1C(=O)COC(=O)C12CC3CC(CC(O)(C3)C1)C2	1	6	0	0.9	0	-10
O=S(=O)(c1ccc2c(c1)OCCO2)N1CCN(Cc2ccc3c(c2)OCO3)CC1	0.1	89*	6	0.1	94*	5
COc1cc(-c2cc(N)n(S(=O)(=O)c3ccc(F)cc3)n2)cc(OC)c1OC	0.2	82*	17	0.2	79*	-2
COc1ccccc1C(c1nnnn1CCc1ccccc1)N1CCCCCC1 (centres undefined)	0.8	38	-2	0.6	15	-4
CCOC(=O)c1oc2ccccc2c1NC(=O)c1cccc(OC)c1OC	0.3	66*	-2	0.3	67*	11
N#Cc1c(-c2ccccc2)nc(-c2ccccc2)nc1N1CCOCC1	1.1	-10	-2	1.1	-11	14
Cc1cc(C)n(CC(O)CN2c3ccccc3Sc3ccccc32)n1 (centres undefined)	0.3	33	0	0.7	66*	-10
N#CC1=C(N)Oc2n[nH]c(-c3cccs3)c2C1c1ccoc1 (centres undefined)	0.8	14	-3	0.9	21	-20
CCOC(=O)C(CSCC(=O)c1ccc(Cl)cc1)NC(=O)OC(C)(C)C (centres undefined)	0.4	28	4	0.7	60*	6
CCCC(=O)c1c(C)c2ccccc2n1C	0.6	-11	-3	1.1	35	-5
COc1ccc(OC)c(-n2c(SCC(=O)Nc3cc(C)on3)nnc2-c2c[nH]c3ccccc23)c1	0.2	68*	-1	0.3	84*	-5
Cc1ccc(S(=O)(=O)N(c2ccccc2)C2CCS(=O)(=O)C2)cc1 (centres undefined)	1.1	-22	0	1.2	-12	-10
Cn1c(Sc2ccc(Br)cc2)c(C=O)c2ccccc21	0.7	50	-7	0.5	27	52
O=C(CN1CCN(c2ccccc2O)CC1)NC(=O)NCc1ccco1	nt	nt	0	nt	nt	-5
NC(=O)C(c1ccc(Cl)cc1)c1ncc(C(F)(F)F)cc1Cl (centres undefined)	0.3	10	nt	0.9	73*	nt
Cc1nc(Sc2nnnn2-c2ccccc2)c(C#N)c(C)c1C	0.4	11	-5	0.9	59*	-14
CC(C)(C)OC(=O)NCCc1nnc(SCc2ccc(Cl)cc2)o1	0.8	54*	-2	0.5	25	-5
COc1cc(-c2cc(OC)c3c(C)oc(C)c3c(=O)c2)ccc1O	0.6	94*	-1	0.1	42	4
Cc1cccc(C)c1NC(=O)Cn1c(=O)n(CCCC(=O)NCc2ccco2)c(=O)c2sccc21	0.9	78*	-4	0.2	14	-7
SMILES	CYP2C19 act	CYP2C9 inh	Mac1 fbg enh	CYP2C9 activ	CYP2C19 inh	Mac1 fbg inh
COc1ccc(-c2nn(-c3ccccc3)cc2/C=N/n2cnnc2)cc1OC	0.2	46	13	0.5	80*	-60
CCC(C)n1c(C)nc2c(c1=O)c1nc3ccccc3nc1n2-c1ccc2c(c1)OCCO2 (centres undefined)	1.1	-3	70	1	-8	-20
CCOc1ccccc1C(=O)N1CCC(n2nnc3cc(C)ccc32)CC1	0.8	20	-1	0.8	21	15
COCC(C)n1c(C)cc(C(=O)CSc2ccc(NC(C)=O)cc2)c1C (centres undefined)	0.2	2	-5	1	81*	13
COc1ccc(-c2cc(C(F)F)n3ncc(C(=O)N4CCSCC4)c3n2)cc1	0.6	76*	-3	0.2	40	2
CCOC(=O)CSc1nc2ccccc2c(=O)[nH]1	1.1	2	-2	1	-10	2
O=S(=O)(CCCc1ccccc1)c1ncn[nH]1	0.6	40	-7	0.6	44	-4
CCN(CC(=O)NC(C)C)C(=O)c1ccc(S(=O)(=O)N(C)c2ccccc2OC)cc1	0.9	15	-1	0.9	8	9
COC(=O)COn1c(SCC(=O)OC)nc2ccccc2c1=O	0.7	28	-7	0.7	32	-4
O=C(c1ccc(-c2ccccc2)cc1)N1CCN(C(=O)c2ccco2)CC1	0.8	17	4	0.8	16	-26
Cc1cc(=O)[nH]c2c1c(C)nn2C1CCOC(C)(C)C1 (centres undefined)	1.1	-7	nt	1.1	-6	nt
COc1ccc(S(=O)(=O)n2oc(=O)cc2-c2ccccc2)cc1OC	0	-91	3	1.9	97*	3
Cc1c(C(=O)N2CCOCC2)sc2nc(-c3ccccc3)cn12	0.9	3	-1	1	10	-16
CCOC(=O)CCn1cc(F)c(=O)n(Cc2ccccc2)c1=O	0.5	11	-7	0.9	52*	2
COCc1cc(=O)n2[nH]c(C)nc2n1	1	-10	-1	1.1	0	-21
Cc1noc(C)c1CSc1nc2ccccc2s1	0.1	39	0	0.6	94*	-17
Cc1cc2cc(C#N)c(NCCNC(=S)NCCCN3CCOCC3)nc2cc1C	nt	nt	1	nt	nt	2
O=C(/C=C/c1cccnc1)c1ccc(NC(=O)c2cccc(Br)c2)cc1	0.6	70*	72*	0.3	38	-12
COc1ccc(NC(=O)CN(C)S(=O)(=O)c2ccc3c(c2)CCC(=O)N3)c(OC)c1	0.5	-70	-4	1.7	55*	-3
O=C(COc1ccccc1)Nc1nn[nH]n1	1	7	0	0.9	-3	-8
c1ccc(COn2nnc3ccccc32)c(COn2nnc3ccccc32)c1	0	93*	1	0.1	99*	4
Cc1ccnc(NC(=O)c2cc(S(=O)(=O)N3CCCCC3)ccc2Cl)c1	0.6	88*	-3	0.1	39	-29
O=C(CSc1nnc2ccccn12)NC(=O)NC1CCCC1	1	4	3	1	0	-5
COC(=O)C1=C(N)n2c(s/c(=C\c3cccnc3)c2=O)=C(C(=O)OC)C1c1cccnc1 (centres undefined)	0.3	50	1	0.5	70*	-8
Cc1ccc(-c2nnc3n2N=C(c2ccccc2)CS3)cc1	1.2	-5	-2	1.1	-15	0
